Screening data as filed in PubChem.
MBD2 DNA inh – MBD2-methylated oligo binding inhibition; Q9UBB5; inhibition, % at 4.4 µM; TR-FRET, MBD2 binding to methylated oligonucleotide; actives 0.31% (n = 370,000); AID 686964; in the data active = inhibition above about 13%
UBC13 inh – human UBC13 polyubiquitination inhibition; P61088; UBC13 polyubiquitin chain formation, TR-FRET; inhibition, % at 20 µM; actives 0.47% (n = 330,000); AID 485273; in the data active = inhibition above about 45%, passing the limit was not always enough
UHRF1 MBD2 ctr – UHRF1 methyl-DNA binding inhibition | inhibition, % at 4.4 µM | UHRF1 binding to methylated oligo, TR-FRET | AID 687016 | actives 0.75% (n = 370,000) | Q96T88; in the data active = inhibition above about 21%;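 note: UHRF1 SRA domain binding a hemimethylated CpG hairpin DNA probe; 0% = median of test compound wells and 100% = reference inhibitor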
Neddylation inh – cullin neddylation inhibition. actives 0.58% (n = 360,000). TR-FRET cullin neddylation, biochemical. AID 651699. P61081+Q13564. calls only at 25 µM; in the data active = inhibition above about 36%
Target sequence (P61081 whole entry, looked up): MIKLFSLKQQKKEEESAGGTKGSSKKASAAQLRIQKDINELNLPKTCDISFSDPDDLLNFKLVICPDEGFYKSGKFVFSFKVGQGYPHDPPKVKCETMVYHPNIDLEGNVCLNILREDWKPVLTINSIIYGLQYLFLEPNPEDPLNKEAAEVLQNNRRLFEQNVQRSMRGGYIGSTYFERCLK
Target sequence (Q13564 whole entry, looked up): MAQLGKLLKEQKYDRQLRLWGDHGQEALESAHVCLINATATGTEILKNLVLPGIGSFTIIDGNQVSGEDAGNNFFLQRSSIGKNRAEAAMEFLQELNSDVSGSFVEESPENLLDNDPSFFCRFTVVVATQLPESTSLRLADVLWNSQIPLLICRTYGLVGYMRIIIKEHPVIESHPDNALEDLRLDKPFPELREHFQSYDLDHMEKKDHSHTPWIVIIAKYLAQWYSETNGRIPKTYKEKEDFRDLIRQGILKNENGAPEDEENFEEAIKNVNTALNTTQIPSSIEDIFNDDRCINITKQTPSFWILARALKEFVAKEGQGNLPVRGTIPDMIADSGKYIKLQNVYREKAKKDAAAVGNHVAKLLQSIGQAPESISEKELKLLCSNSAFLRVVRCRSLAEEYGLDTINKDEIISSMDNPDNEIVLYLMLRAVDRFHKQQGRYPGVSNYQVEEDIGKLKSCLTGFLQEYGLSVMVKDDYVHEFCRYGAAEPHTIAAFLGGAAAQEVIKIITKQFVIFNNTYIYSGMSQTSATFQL
Numbers without * were called inactive. A selection: hits, their analogues and other compounds. The true share with any hit is near 1.8%.

What do the screens show for `NC(=O)C1CCN(C(=O)COc2ccc3c4c(c(=O)oc3c2)CCCC4)CC1`?
MBD2 DNA inh: 0; UBC13 inh: 2; UHRF1 MBD2 ctr: -1

Results for CCOC(=O)Cn1nc(/C=C/c2ccc(C(C)C)cc2)ccc1=O ?
MBD2 DNA inh: -6; UBC13 inh: 6; UHRF1 MBD2 ctr: -2; Neddylation inh: active

Results for Nc1cccc2c(O)cc(S(=O)(=O)O)cc12 ?
Neddylation inh: inactive

How did CCN1CCN(c2c(Cl)cccc2NC(=O)c2ccco2)CC1 do in these assays?
MBD2 DNA inh: 11; UBC13 inh: -5; UHRF1 MBD2 ctr: 23*; Neddylation inh: inactive

What do the screens show for `CCOc1ccc(CCN2C(=O)C(=O)N([C@@H](CC(C)C)CN3CCC[C@H]3CN3C(=O)C(=O)NC[C@@H]3CC(C)C)C[C@@H]2CC(C)C)cc1`?
MBD2 DNA inh: -6; UHRF1 MBD2 ctr: 2; Neddylation inh: inactive

How did CCCCC(=O)/C=C/n1c(=S)oc2ccccc21 do in these assays?
MBD2 DNA inh: 8; UBC13 inh: -4; UHRF1 MBD2 ctr: 23*; Neddylation inh: inactive

Results for c1csc(CNc2ncnc3ccc(-c4ccc5c(c4)OCCO5)cc23)c1 ?
MBD2 DNA inh: -3; UBC13 inh: 11; UHRF1 MBD2 ctr: -2; Neddylation inh: active

What do the screens show for `CSc1nnc(CNS(=O)(=O)c2ccc(Cl)cc2)n1C`?
MBD2 DNA inh: -3; UBC13 inh: -5; UHRF1 MBD2 ctr: 26*; Neddylation inh: inactive

What do the screens show for `CCOC(=O)NC(=O)COC(=O)CNC(=O)c1cccc(OC)c1`?
MBD2 DNA inh: 7; UBC13 inh: -7; UHRF1 MBD2 ctr: 1; Neddylation inh: inactive

Results for CN(C)CCNc1cccc2sc3ccc(O)cc3c(=O)c12 ?
MBD2 DNA inh: 4; UHRF1 MBD2 ctr: -6; Neddylation inh: inactive

Results for CCC(C(=O)Nc1ccc(N2CCOCC2)c(S(=O)(=O)Nc2ccccc2OC)c1)c1ccccc1 (centres undefined) ?
MBD2 DNA inh: -2; UBC13 inh: -9; UHRF1 MBD2 ctr: 0; Neddylation inh: inactive

How did CCNC(=O)NC(=O)C(C)On1nnc2ccc(S(=O)(=O)N(CC)CC)cc21 (centres undefined) do in these assays?
MBD2 DNA inh: 1; UBC13 inh: -4; UHRF1 MBD2 ctr: -2; Neddylation inh: inactive

What do the screens show for `CC(C)(C)c1ccc(OCCCN2CCCC2)cc1`?
MBD2 DNA inh: 3; UBC13 inh: 0; UHRF1 MBD2 ctr: 24*; Neddylation inh: inactive

What do the screens show for `CC(C)Cn1c(CCCNC(=O)c2ccc(F)cc2)nc2ccccc21`?
MBD2 DNA inh: 2; UBC13 inh: 2; UHRF1 MBD2 ctr: 1; Neddylation inh: inactive

Results for CCOC(=O)/C(C#N)=C/Nc1ccsc1C(C)=O ?
MBD2 DNA inh: 2; UBC13 inh: -5; UHRF1 MBD2 ctr: -1; Neddylation inh: inactive

What do the screens show for `CC(=O)Nc1ccc(NC(=O)C(C)OC(=O)CNS(=O)(=O)c2cccc(Cl)c2)cc1` (centres undefined)?
MBD2 DNA inh: 0; UBC13 inh: -3; UHRF1 MBD2 ctr: 52*; Neddylation inh: inactive

Results for C#CCOCCOCCOCCNc1nc(N2CCN(C(=O)[C@H](Cc3ccc(O)cc3)n3cc([C@@H](N)C(C)CC)nn3)CC2)nc(N2CCN(C(=O)[C@H](Cc3cc4ccccc4[nH]3)n3cc([C@@H](N)Cc4ccc(O)cc4)nn3)CC2)n1 (some centres undefined) ?
UBC13 inh: 78*

Results for O=C(Cc1ccc(Cl)cc1)Nc1ccc2c(c1)C(=O)NC2=O ?
MBD2 DNA inh: -1; UBC13 inh: 4; UHRF1 MBD2 ctr: -3; Neddylation inh: active

Results for CCOC(=O)C1CCCN(C(=O)c2cc3cc(OC)c(OC)cc3[nH]2)C1 (centres undefined) ?
MBD2 DNA inh: 1; UBC13 inh: 12; UHRF1 MBD2 ctr: 3; Neddylation inh: active

Results for CCCOC(=O)CCCCCCCCC(O)CN1CCCCC1 (centres undefined) ?
MBD2 DNA inh: 11; UBC13 inh: -13; UHRF1 MBD2 ctr: 23*; Neddylation inh: inactive

What do the screens show for `Cc1ccc(NC(=O)CCC(=O)c2cc(C)sc2C)nc1`?
MBD2 DNA inh: -5; UBC13 inh: -4; UHRF1 MBD2 ctr: -2; Neddylation inh: inactive

What do the screens show for `NC(=O)Cn1c(=O)n(Cc2ccco2)c(=O)c2c3c(sc21)CCCCC3`?
MBD2 DNA inh: 4; UBC13 inh: 15; UHRF1 MBD2 ctr: 21*; Neddylation inh: inactive

Results for NC(=S)Nc1cccc2cc3ccccc3cc12 ?
MBD2 DNA inh: -6; UBC13 inh: -33; UHRF1 MBD2 ctr: -6; Neddylation inh: active

What do the screens show for `CCCN(CCC)C(=O)c1ccc2c(c1)N(CC)C(=O)c1ccccc1S2(=O)=O`?
MBD2 DNA inh: -2; UBC13 inh: -2; UHRF1 MBD2 ctr: 0; Neddylation inh: inactive

What do the screens show for `COc1ccc(S(=O)(=O)O)cc1P(=O)(c1ccccc1)c1ccccc1`?
MBD2 DNA inh: -5; UBC13 inh: 3; UHRF1 MBD2 ctr: 0; Neddylation inh: inactive

How did CCCNC(=O)OC1CC2CC1[C@H]1CCCCN1C2=O (some centres undefined) do in these assays?
MBD2 DNA inh: 9; UHRF1 MBD2 ctr: 23*; Neddylation inh: inactive

What do the screens show for `COc1ccc2cc(C(=O)C3CCCN(C(=O)c4cnccn4)C3)ccc2c1` (centres undefined)?
MBD2 DNA inh: -6; UBC13 inh: 12; UHRF1 MBD2 ctr: -3

Results for COC(=O)C1=C(C)NC2=C(C(=O)C(C(=O)OC)C(c3ccc(OC)cc3)C2)C1c1ccccn1 (centres undefined) ?
MBD2 DNA inh: 5; UBC13 inh: 11; UHRF1 MBD2 ctr: 5; Neddylation inh: active

What do the screens show for `COc1ncnc2c1oc1nc(CC(C)C)c3c(c12)CCCC3`?
MBD2 DNA inh: -3; UHRF1 MBD2 ctr: -3; Neddylation inh: inactive

What do the screens show for `O=C(c1cccc(-n2cccc2)c1)N1CCN(S(=O)(=O)c2ccccc2)CC1`?
MBD2 DNA inh: 28*; UBC13 inh: 7; UHRF1 MBD2 ctr: 56*; Neddylation inh: inactive

How did Cc1c(C(=O)N/N=C/c2ccc(O)c(Br)c2)sc(N)c1C#N do in these assays?
MBD2 DNA inh: 0; UHRF1 MBD2 ctr: -5; Neddylation inh: active

Results for CN1C[C@@H]2C(c3ccccc3)C3(c4ccc(C#N)cc4)CC2(C3)[C@H]1c1ccccc1 (some centres undefined) ?
MBD2 DNA inh: -2; UBC13 inh: 10; UHRF1 MBD2 ctr: 3; Neddylation inh: inactive

How did O=C(NCCOc1ccc(F)cc1)C1CCC(=O)N(CCCN2CCCC2=O)C1 (centres undefined) do in these assays?
MBD2 DNA inh: -3; UBC13 inh: -4; UHRF1 MBD2 ctr: 2; Neddylation inh: inactive

Results for Cc1cc(C)cc(CC(=O)N2CCC2(C)C(=O)NS(=O)(=O)c2ccccc2)c1 (centres undefined) ?
MBD2 DNA inh: 6; UHRF1 MBD2 ctr: 1; Neddylation inh: inactive

Results for COc1ccc(CN2C(=O)c3cccnc3C2=O)cc1S(=O)(=O)N1CCOc2ccccc21 ?
MBD2 DNA inh: 5; UBC13 inh: -6; UHRF1 MBD2 ctr: 4; Neddylation inh: inactive
